Source: PubChem BioAssay
An excerpt weighted towards active compounds, which were near 1.6% of everything screened.
NPR2 activator – GC-B (human) receptor activation | actives 0.11% (n = 370,000) | HEK293-GC-B cells, CNP EC30, cGMP TR-FRET; 0% at EC30 CNP, 100% saturating CNP | activation, % at 10 µM | P20594;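 active means activation at 10 µM reaching about 35% in either raw or pattern-adjusted values, limit read from the data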
Rce1 inh – yeast Ras-converting enzyme inhibition. actives 0.27% (n = 290,000). calls only. yeast membranes, quenched prenylated peptide cleavage fluorescence;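 active means fall in fluorescence gain of 50% or more versus controls, with final raw signal at or below 3038400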;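 further: plate controls were neutral control wells for no effect and wells lacking membranes for full effect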
GC-A act – GC-A (human) enzyme activation | HEK293 GC-A cells, cGMP TR-FRET, EC30 ANP; 0% at EC30 ANP, 100% saturating ANP | activation, % at 10 µM | actives 0.14% (n = 370,000) | AID 1671463; in the data active means activation above about 40%
V-ATPase pHluor – alters yeast V-ATPase proton transport; S. cerevisiae, pHLuorin cytosolic pH fluorescence; response, % at 10 µM; actives 0.37% (n = 350,000); AID 504577; in the data active means response mostly above about 7.3%, no sharp cut-off; inactive means mostly below about 5.4%; further: actives read high
NSD2 inh – NSD2 (human) methyltransferase inhibition; inhibition, % at 12.5 µM; NSD2 peptide methylation, AlphaScreen, 120 min; actives 0.54% (n = 310,000); O96028; in the data active means inhibition above about 50%
Efflux pump mplx – antifungal efflux pump inhibition, Nile Red retention. S. cerevisiae Candida pump triplex. inhibition, % at 10 µM. actives 0.44% (n = 330,000);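 active means plate passing quality check with inhibition over a set limit, or well fluorescence over plate mean plus 4 SD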;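 further: Nile Red retained in pooled yeast measured as flow cytometry median fluorescence; 0% = buffer negative control and 100% = Enniatin B positive control; higher means more Nile Red kept so more efflux inhibition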
V-ATPase pH SP – modulates yeast V-ATPase proton transport; shares compounds with V-ATPase pHluor; S. cerevisiae pHLuorin cytosolic pH; AID 602197; actives 2% (n = 980); response, % at 10 µM; in the data active means response above about 24%;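 further: plate controls were vehicle wells for no effect and positive control wells for full effect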
* hit, by the source's call; i = inactive; / = not tested or not shown.

SMILES	NPR2 activator	Rce1 inh	GC-A act	V-ATPase pHluor	NSD2 inh	Efflux pump mplx	V-ATPase pH SP
CCOc1ccccc1NC(=O)NNC(=O)c1ccc2ccccc2c1	-4	i	-3	13*	0	0	2
C=CCNC(=O)N1CCC(c2nc3ccc(Cl)cc3[nH]2)CC1	-10	/	0	/	/	/	/
Cc1ccc(CN2CCCN(Cc3c(F)cccc3Cl)S2(=O)=O)cc1	10	i	-3	-5	-4	0	/
O=c1[nH]cnc(CN2CCCCC2)c1O	1	/	-1	1	3	/	/
O=C(c1ccc(-n2cccn2)cc1)N1CCc2c([nH]c3ccccc23)C1c1ccccn1 (stereo not given)	-2	i	-2	-1	3	0	/
Cc1ccnc(NS(=O)(=O)c2ccc(NC(=O)c3ccc(N4C(=O)CCC4=O)cc3)cc2)n1	9	i	1	12*	1	0	3
COC(=O)C1CCN(C(=O)CN2CCC(C(=O)c3ccc(C)cc3)CC2)CC1	-3	/	1	/	-1	/	/
CCOC(=O)c1nc2ccccc2c(=O)[nH]1	3	/	-2	-1	-4	0	-1
CC(C)CN1CN2Cc3ccccc3C2CS1(=O)=O (stereo not given)	4	/	2	/	/	/	/
Cn1cc(S(=O)(=O)c2ccccc2)c(=O)c2cc(F)c(N3CCOCC3)cc21	11	i	11	4	-2	0	/
COC(=O)[C@]12C[C@H](CC(=O)NCCc3ccccc3OC)C(=O)N(CCc3ccc(OC)c(OC)c3)C1=C[C@H](COCc1ccccc1)O[C@@H]2C	-4	/	-6	/	/	/	/
CCCOc1ccc(C(F)(F)F)cc1NC(=O)CN1C(=O)C(=O)N(CC)C1=O	-1	/	0	-3	-3	0	/
COc1ccc(/C=C2\C(=O)NCC(=O)N2C)cc1	2	i	-2	253*	-2	0	6
Fc1ccc(Cn2ccc3ccc(-c4ccc5ccn(Cc6ccc(F)cc6)c5c4)cc32)cc1	3	/	2	/	/	/	/
COCCCNC(=O)C(Cc1ccccc1)NS(=O)(=O)c1ccc2c(c1)c(=O)n(C)c(=O)n2C (stereo not given)	5	i	4	16*	1	0	-2
O=S1(=O)N(Cc2ccccc2F)CCCN1Cc1c(F)cccc1Cl	3	i	-1	9.6*	-2	0	0
O=C(CSc1nc(=O)n(CCCN2CCOCC2)c2c1CCCC2)Nc1ccc(F)cc1F	1	i	-3	6.0*	-2	0	-1
NC(=O)c1cc(NC(=O)CCc2nc3ccccc3s2)cc(C(N)=O)c1	-6	i	-7	9.6*	-2	2	4
CCOC(=O)CCCNC(=O)COC(=O)CCC(=O)c1ccc(F)cc1	1	i	0	1	0	0	-3
Cc1nn(-c2ccccc2)c(Cl)c1/C=C1\C(=O)N(C)C(=S)N1C	1	i	11	47*	8	0	2
Cc1cccn2c(=O)c(/C=C(\C#N)C(=O)NC3CCS(=O)(=O)C3)c(N3CCC(C)CC3)nc12 (stereo not given)	5	i	5	15*	1	0	-1
CCN(CC)c1nc2cc(OC)ccc2cc1C#N	0	i	0	0	-30	0	/
O=C(O)c1ccc(CS(=O)(=O)Cc2ccccc2F)o1	1	i	-2	9.0*	-2	0	0
C=CCn1c(O)c(N=NC(=O)OCC)c2ccccc21	5	i	3	0	4	0	5
COc1ccc(-c2cc(C(F)(F)F)n3nc(C(=O)N4CCN5CCCC5C4)cc3n2)cc1OC (stereo not given)	4	i	3	0	-3	0	/
Cc1ccc(S(=O)(=O)c2nc(-c3ccccc3F)oc2N2CCN(C)CC2)cc1	/	/	/	/	12	/	/
COc1cc(C(=O)NCc2nnc(SCC(=O)N3CCOCC3)o2)cc(OC)c1OC	-4	i	1	16*	-3	1	0
C/C(CCc1ccc2c(c1)OCO2)=N\NC(=O)c1ccccc1	-3	i	2	2	/	0	/
O=C(Cn1c(CO)nc2ccccc21)NCCc1ccccc1	0	i	1	8.1*	-2	0	1
Cc1ccc(C(=O)CSc2nnc(-c3ccccc3)o2)cc1	2	i	-1	-1	1	0	2
